Bioassay records deposited in PubChem BioAssay by National Center for Advancing Translational Sciences (NCATS).
SNCA expr inh: SNCA gene expression inhibition; HEK-293 SNCA-luciferase knock-in, luminescence, 24 h; Potency, µM (series often up to 57.2 µM), usual class: inhibitors; 140,000 compounds, 0.17% hits; further: nearly all actives have a fitted effect of over 45% in size
HEK293 viab: cell viability loss counter-screen; Potency, µM (titrated, usually from 57.1 µM), actives largely listed as cytotoxic; 150,000 compounds, 0.12% hits; HEK-293-SNCA-luc viability, GF-AFC fluorescence, 24 h; further: nearly all actives have a fitted effect of over 30% in size
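HEK-293-SNCA-luc cells (1500/well) plated 24 h, then exposed 24 h to a dilution series; GF-AFC added 30 min at 37C, fluorescence 405/540 nm; normalised to medium-only and DMSO wells, Hill fit.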
GPT2 inh: GPT2 alanine aminotransferase inhibition | Q8TD30 | Recombinant GPT2, coupled pyruvate oxidase/HRP Amplex Red fluorescence | 100,000 compounds, 0.25% hits | Potency, µM (series often up to 57.7 µM), usual class: inhibitors; further: nearly all actives have a fitted effect of over 60% in size
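GPT2 10ng/uL, a-KG 250uM, L-Ala 2mM, HEPES pH7.5 + 0.0001% Tween; 30 min RT. Then Amplex mix (PO/HRP/ThPP), 30 min RT dark, fluorescence. AOA 50uM used as positive control.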
IP6K1 inhibitor: IP6K1 kinase inhibition | IP6K1 kinase, ADP-Glo luminescence, 2 h; active compounds read low | 140,000 compounds, 0.81% hits | AID 1645851 | activity change, % (series mostly up to about 58 µM) | Q92551; in the data active means activity change below about -25%
Target sequence (Q92551 whole entry, looked up): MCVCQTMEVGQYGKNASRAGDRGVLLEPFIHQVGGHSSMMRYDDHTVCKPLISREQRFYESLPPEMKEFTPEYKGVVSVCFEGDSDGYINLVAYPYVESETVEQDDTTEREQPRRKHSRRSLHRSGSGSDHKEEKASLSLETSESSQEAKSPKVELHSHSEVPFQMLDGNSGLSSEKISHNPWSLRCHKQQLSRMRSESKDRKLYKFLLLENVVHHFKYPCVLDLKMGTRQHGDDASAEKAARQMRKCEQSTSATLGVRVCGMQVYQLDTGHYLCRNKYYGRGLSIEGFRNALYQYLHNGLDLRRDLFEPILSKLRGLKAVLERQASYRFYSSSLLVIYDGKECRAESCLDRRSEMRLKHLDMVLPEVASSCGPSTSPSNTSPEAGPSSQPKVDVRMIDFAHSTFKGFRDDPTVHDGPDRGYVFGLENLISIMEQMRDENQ
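ADP-Glo luminescence measures ADP made by human IP6K1 during a 2 h RT reaction with ATP/IP6 (mix at 1.3 mM/130 uM); top library doses 57.5 and 19.1 uM final.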
IP6K1 inh cnf: human IP6K1 inhibition, confirmatory; shares compounds with IP6K1 inhibitor; recombinant IP6K1 kinase, ADP-Glo luminescence, 2 h; Potency, µM (doses to about 49 µM), actives largely listed as inhibitors; 1,200 compounds, 13% hits; AID 1645852; further: nearly all actives have a fitted effect of over 65% in size
Of the large screens only hits and unclear results are named; the others gave an inactive call (follow-up assays come after a bar, where shown); ! = not confirmed by another sample. Rows were chosen to be rich in hits. Some 1.1% of all compounds tested hit in one or more screens of this group. Unless noted, the call rests on the fitted dose curve; in most records, active means well fitted curve in the direction sought with a large enough effect; inconclusive means small, poorly fitted or top-dose-only effect, or another doubt; inactive means no such curve, though single readings can be large; an effect the other way counts as inactive or inconclusive.

CCOC(=O)c1ccc(NC(=O)c2csc3c2CCCC3)cc1	IP6K1 inhibitor -33 (no result: GPT2 inh) | IP6K1 inh cnf inconclusive
O=c1cc(-c2ccc(O)cc2)oc2cc(O)cc(O)c12	none (no result: IP6K1 inhibitor) | IP6K1 inh cnf 1.5µM
CC(C)NC(=O)C1CCN(c2nc3ccccc3nc2C(F)(F)F)CC1	IP6K1 inhibitor -35 (no result: GPT2 inh) | IP6K1 inh cnf inactive
Cn1nc(C(=O)NCc2ccccc2)c2c1-c1ccccc1SC2	none (no result: GPT2 inh)
COc1ccc(-c2nnc(C[C@@H]3C[C@@H](C(C)C)[C@H](CO)C=C3C)o2)cc1	HEK293 viab inconclusive
O=C(NC1CCCC1)C1CCCCN1Cc1ccc(-c2cccs2)cc1 (stereo not given)	SNCA expr inh inconclusive
COc1cccc(Cn2c(C)c(CNCc3ccccc3Cl)c(C(=O)O)c2C)c1	IP6K1 inhibitor -27 (no result: GPT2 inh) | IP6K1 inh cnf inactive
Cc1ccc([S+](=O)([O-])NC2CCN(c3ccc4nnc(-c5ccccc5)n4n3)C2)cc1 (stereo not given)	none (no result: SNCA expr inh, HEK293 viab, GPT2 inh)
CC(C)c1ccc(Nc2c(-c3ccsc3)nc3ccc(Cl)cn23)cc1	IP6K1 inhibitor -31 (no result: GPT2 inh) | IP6K1 inh cnf inactive
COc1ccc(-c2cc(C(=O)NCc3c(C)cc(C)[nH]c3=O)c3c(c2)N(C(C)C)CCO3)cc1OC	SNCA expr inh inconclusive, IP6K1 inhibitor -27 | IP6K1 inh cnf inconclusive
COCCNC(=O)c1cc(-c2cccc(C(F)(F)F)c2)c2cccn2n1	none
Cc1ccc(NC(=O)c2nc(S(=O)(=O)Cc3ccc(F)cc3)ncc2Cl)cc1C	SNCA expr inh inconclusive, HEK293 viab inconclusive (no result: GPT2 inh)
CCOC(=O)c1cccc(NC(=O)CCCn2nc(C)c3c(C)n(-c4ccccc4)nc3c2=O)c1	IP6K1 inhibitor -100 (no result: GPT2 inh) | IP6K1 inh cnf inactive
Cc1ccccc1CNC(=O)c1cnc2sc(N3CCOCC3)nn2c1=O	IP6K1 inhibitor -99.7 (no result: GPT2 inh) | IP6K1 inh cnf inactive
COC(=O)c1cccc(CN2C(=O)SC(Nc3ccc(Cl)cc3)C2=O)c1 (stereo not given)	none (no result: GPT2 inh)
CCCCNC(=O)C1CCN(c2nc3ccccc3nc2C(F)(F)F)CC1	IP6K1 inhibitor -29 (no result: GPT2 inh) | IP6K1 inh cnf inactive
O=C(c1ccc2nc[nH]c2c1)N1CCC(Oc2ccccc2-c2nc(C3CC3)no2)C1 (stereo not given)	none
Cn1nnnc1Sc1ncnc2scc(-c3cc4ccccc4o3)c12	none (no result: SNCA expr inh, HEK293 viab, GPT2 inh, IP6K1 inhibitor) | IP6K1 inh cnf inactive
COCCN(C)C[C@@H]1CN(C(=O)c2c(-c3ccccc3)ccnc2C)C[C@@H]1CO	none
Cc1nn(-c2ccccc2)c2c1C(C(C)C)N(C1CCN([S+](=O)([O-])c3cccc(C(F)(F)F)c3)C1)C2=O (stereo not given)	none (no result: SNCA expr inh, HEK293 viab, GPT2 inh)
Cc1c(C)n(C)c2ccc(C(=O)N3CCN(c4ccccc4)CC3)cc12	IP6K1 inhibitor -27 (no result: GPT2 inh) | IP6K1 inh cnf inactive
O=C(Nc1ccccc1)N1CCN(c2nccc(Nc3ccccc3F)n2)CC1	none
Cc1nnc2ccc(N3CCN(C(=O)c4cccc(Cl)c4)CC3)nn12	none (no result: SNCA expr inh, HEK293 viab, GPT2 inh)
Cc1ccc(NC(=O)Cn2ncn3c(cc4ccccc43)c2=O)cc1C	IP6K1 inhibitor -28 (no result: GPT2 inh) | IP6K1 inh cnf inactive
Cn1nnnc1Sc1ncnc2scc(-c3ccc(C#N)cc3)c12	none (no result: SNCA expr inh, HEK293 viab, GPT2 inh, IP6K1 inhibitor) | IP6K1 inh cnf inactive
Cc1cc2c(cc1S(=O)(=O)NCc1ccc(F)cc1)n(C)c(=O)c(=O)n2C	IP6K1 inhibitor -26 (no result: GPT2 inh) | IP6K1 inh cnf inactive
CC(C)OCCCNC(=O)CCCN1C(=O)CCn2nc(-c3cccn3C)cc21	IP6K1 inhibitor -33.9 (no result: GPT2 inh) | IP6K1 inh cnf inactive
CCN1CCN(C(=O)c2cc(-c3ccc(C(F)(F)F)cc3)nc3c2cnn3C)CC1	none (no result: SNCA expr inh, HEK293 viab, GPT2 inh)
O=c1nc(-c2ccccn2)sc2ccccc12	IP6K1 inhibitor -54 (no result: SNCA expr inh) | IP6K1 inh cnf inactive
Cc1ccccc1Nc1cc2c(nc1-c1ccccc1)nc(C(=O)NCCN(C)C)n2C	HEK293 viab inconclusive, GPT2 inh inconclusive
COc1cccc(CNC(=O)c2nn(C)c3c2CSc2ccccc2-3)c1	IP6K1 inhibitor -32.3 (no result: GPT2 inh) | IP6K1 inh cnf inconclusive
C#C[C@]1(O)CC[C@H]2[C@H]3CCc4cc(OC)ccc4[C@H]3CC[C@@]21C	none (no result: IP6K1 inhibitor)
O=C(NCc1cccs1)C1CCCN(Cc2cccc(-c3ccc(F)cc3F)c2)C1 (stereo not given)	SNCA expr inh inconclusive
Cc1ccc(NC(=O)Cn2ncn3c(cc4ccccc43)c2=O)cc1F	none (no result: GPT2 inh)
CC1(C)CC[C@]2(C(=O)O[C@@H]3O[C@H](CO)[C@@H](O)[C@H](O)[C@H]3O)CC[C@]3(C)C(=CCC4[C@@]5(C)C[C@H](O)[C@H](O[C@@H]6OC[C@@H](O)[C@H](O)[C@H]6O)[C@@](C)(CO)C5CC[C@]43C)C2C1 (stereo not given in full)	none (no result: SNCA expr inh)
